From PubChem BioAssay (NCATS) come the findings set out here.

“And” between values parts separate entries of the source, which are not always exact repeats. Equal entries are not always repeated. Records with an inconclusive call do not appear. Unmarked numbers belong to inactive results. The source made the active and inactive calls. Calls come from the whole dose curve; as a rule, active = well fitted curve in the direction sought with a large enough effect; inconclusive = small, poorly fitted or top-dose-only effect, or another doubt; inactive = no such curve, though single readings can be large; an effect the other way counts as inactive or inconclusive.

Experiment [1] has as its system HaCat. As to the kind of experiment: Cytotoxic Profiling of Annotated Libraries Using Quantitative High-Throughput Screening (AID 1296008). Note: nearly all actives have a fitted effect of over 60% in size. The settings on record: Five cell lines viability, CellTiter-Glo ATP luminescence, 48-72 h; max response: active compounds read low. The method, boiled down: (§1)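 Cytotoxicity was measured as CellTiter-Glo ATP luminescence, read after 10 min at room temperature. Compound treatment of the cells lasted 48 or 72 hr at 37 degrees Celsius in a qHTS format.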

The test system of experiment [2] is KB-3-1. The description is as above. The settings on record: Five cell lines viability, CellTiter-Glo ATP luminescence, 48-72 h; max response: active compounds read low. The method in brief:
as §1
In general terms: ATP-based viability assays read luminescence as a measure of living cells.

The test system of experiment [3] is HACAT. As to the kind of experiment: qHTS assay to identify novel small-molecules to repurpose for Merkel cell carcinoma treatment (AID 1296009). Note: nearly all actives have a fitted effect of over 60% in size. The settings on record: MCC and control cell lines, CellTiter-Glo viability, 72 h; series mostly up to 44.8 µM. The method, boiled down:
(§2)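 Cell viability, measured as CellTiter-Glo luminescence, was normalized between DMSO and no-cell wells. The cells had been exposed to 8- or 11-point compound dilutions for 72 hr at 37 degree celsius.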
On the technique in general: qHTS replaces the single test concentration by a dilution series.

The subject of experiment [4] is MCC-13. Described as above. The settings on record: MCC and control cell lines, CellTiter-Glo viability, 72 h; series mostly up to 46 µM. The method in brief: as §2
Experiment [5] relates to MCC-26. The experiment is described as above. The settings on record: MCC and control cell lines, CellTiter-Glo viability, 72 h; series mostly up to 46 µM. The method, boiled down:
as §2

Experiment [6] deals with UISO. The description is as above. The settings on record: MCC and control cell lines, CellTiter-Glo viability, 72 h; series mostly up to 46 µM. The method, boiled down:
as §2

Experiment [7] concerns CASKI. In words: Primary qHTS to identify gynecologic anti-cancer compounds using libraries of approved drugs and bioactive compounds (AID 1345084). Note: nearly all actives have a fitted effect of over 55% in size. The settings on record: Gynecologic cancer cell panel viability, ATPlite luminescence, 48 h; series mostly up to 57.5 µM. The method in brief: (§3)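 Cytotoxicity screen measuring ATP content by luciferase luminescence. Each compound is applied at five concentrations for 48 h at 37 C with 5% CO2.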

In experiment [8] the test system is Es-2. The experiment is described as above. The settings on record: Gynecologic cancer cell panel viability, ATPlite luminescence, 48 h; series mostly up to 57.5 µM. The method in brief: as §3
Experiment [9] relates to HeLa. The experiment is described as above. The settings on record: Gynecologic cancer cell panel viability, ATPlite luminescence, 48 h; series mostly up to 57.5 µM. The method in brief: as §3
In experiment [10] the test system is OV90. The experiment is described as above. The settings on record: Gynecologic cancer cell panel viability, ATPlite luminescence, 48 h; series mostly up to 57.5 µM. The method, boiled down:
as §3

For experiment [11], the system named is MKL-1. In words: qHTS assay to identify novel small-molecules to repurpose for Merkel cell carcinoma treatment (AID 1296009). Note: nearly all actives have a fitted effect of over 60% in size. The settings on record: MCC and control cell lines, CellTiter-Glo viability, 72 h; series mostly up to 46 µM. The method, boiled down: as §2
Experiment [12] deals with WaGa. The experiment is described as above. The settings on record: MCC and control cell lines, CellTiter-Glo viability, 72 h; series mostly up to 46 µM. The method in brief: as §2
Experiment [13] deals with NIH3T3. As to the kind of experiment: Cytotoxic Profiling of Annotated Libraries Using Quantitative High-Throughput Screening (AID 1296008). Note: nearly all actives have a fitted effect of over 60% in size. The settings on record: Five cell lines viability, CellTiter-Glo ATP luminescence, 48-72 h; max response: active compounds read low. The method, boiled down: as §1
The test system of experiment [14] is C33A. As to the kind of experiment: Primary qHTS to identify gynecologic anti-cancer compounds using libraries of approved drugs and bioactive compounds (AID 1345084). Note: nearly all actives have a fitted effect of over 55% in size. The settings on record: Gynecologic cancer cell panel viability, ATPlite luminescence, 48 h; series mostly up to 57.5 µM. The method, boiled down:
as §3

Experiment [15] relates to JEG-3. The description is as above. The settings on record: Gynecologic cancer cell panel viability, ATPlite luminescence, 48 h; series mostly up to 57.5 µM. The method in brief:
as §3

The subject of experiment [16] is MKL-2. In words: qHTS assay to identify novel small-molecules to repurpose for Merkel cell carcinoma treatment (AID 1296009). Note: nearly all actives have a fitted effect of over 60% in size. The settings on record: MCC and control cell lines, CellTiter-Glo viability, 72 h; series mostly up to 46 µM. The method in brief:
as §2

The test system of experiment [17] is Hek293T. In words: Primary qHTS to identify gynecologic anti-cancer compounds using libraries of approved drugs and bioactive compounds (AID 1345084). Note: nearly all actives have a fitted effect of over 55% in size. The settings on record: Gynecologic cancer cell panel viability, ATPlite luminescence, 48 h, control line for the selectivity index; series mostly up to 57.5 µM. The method in brief: as §3
The test system of experiment [18] is CAOV3. The description is as above. The settings on record: Gynecologic cancer cell panel viability, ATPlite luminescence, 48 h; series mostly up to 57.5 µM. The method, boiled down:
as §3
% is set by controls: 0 for no effect and ±100 for the full control effect; potency is the fitted concentration of half-maximal effect.

In the case of `O=C(Cc1ccc(-c2ccc(OCCN3CCOCC3)cc2)cn1)NCc1ccccc1`, the molecule was called inactive in [1]. Besides, the Potency in experiment [2] is 26.4 nM (active) and 731 nM (active); in [4], 46.9 nM (active); in [5], 93.5 nM (active); in experiment [6] it was 46.9 nM (active); in experiment [8], 1580 nM (active); in experiment [9] it was 1580 nM (active). For the same molecule, the Potency in experiment [10] is 2820 nM (active). Further, the Potency entry in [3] and in experiment [7] was “inactive” throughout.

`C=CC(=O)Nc1cc2c(Nc3ccc(F)c(Cl)c3)ncnc2cc1C#CC(C)(C)N1CCN(C)CC1`: the Potency in experiment [1] is 2.09 µM (active); in experiment [4], 11800 nM (active); in [5] it was 10500 nM (active); in experiment [11], 6620 nM (active); in [6] it was 7430 nM (active); in experiment [12], 5260 nM (active).

As to `Nc1cccc(-c2cc3c(Oc4cccc(O)c4)ncnc3[nH]2)c1`, the Potency was 2.96 µM (active) in experiment [1]; 3.72 µM (active) and 4.61 µM (active) in experiment [13]; 18700 nM (active) in experiment [5]. Moreover, the Potency result in experiment [11], in experiment [6], in [14], in experiment [8] and in experiment [15] was “inactive” in each case.

Take `CC(C)(O)c1cc2nc(-c3cnc(N)nc3)nc(N3CCOCC3)c2s1`: the Potency in experiment [1] was 264 nM (active) and 1.64 µM (active); in [13] it was 418 nM (active); in [14], 3550 nM (active); in experiment [9] it was 3980 nM (active); in [17], 2000 nM (active); in experiment [10] it was 2820 nM (active). Moreover, the Potency entry in [16] is “inactive”.

Regarding `COc1cccc(-c2ccc(NC(=O)C3=C(C(=O)O)CCC3)c(F)c2)c1`, the molecule was classed as inactive in experiment [1]. In [2], the max response is -19.3%. For the same molecule, the Potency entry in [3], in experiment [4], in experiment [5], in experiment [14], in [7] and in experiment [10] was “inactive” throughout. Besides, in experiment [12], the Potency was 23500 nM (active).

Consider `COc1cc2c(Oc3ccc4[nH]c(C)cc4c3F)ncnc2cc1OCCCN1CCCC1`, for which the Potency is 8.33 µM (active) and 7.31 µM (active) in experiment [1]; 1.87 µM (active) and 2.06 µM (active) in experiment [13]. Moreover, the Potency result in [4], in experiment [6], in [12], in experiment [8], in [9] and in experiment [17] was “inactive” throughout.

On to `CN1CCC(CNc2ccc3ncc(-c4cccc(OC(F)(F)F)c4)n3n2)CC1`, for which the Potency in experiment [1] is 13.2 µM (active) and 16.4 µM (active); in experiment [2] it was 20.9 µM (active). The Potency result in [4], in experiment [5], in [16], in experiment [12], in [14] and in [8] was “inactive” each time. The Potency entry in experiment [9], in [17], in experiment [15] and in experiment [10] was “inactive” throughout.

In the case of `C=C1C(=CC=C2CCC[C@]3(C)[C@@H]([C@H](C)C=C[C@H](C)C(C)C)CC[C@@H]23)C[C@@H](O)C[C@@H]1O`, the molecule was called inactive in experiment [1] and in experiment [2]. The Potency result in experiment [3] was “inactive”. For the same molecule, the Potency in [5] is 14800 nM (active); in [11], 1180 nM (active); in experiment [16], 332 nM (active); in experiment [6], 8330 nM (active); in experiment [12], 118 nM (active).

Turning to `CC(C)=CCCC(C)=CCCC(C)=CCSc1ccccc1C(=O)O`, the Potency in experiment [2] is 4.69 µM (active); in experiment [13] it was 14800 nM (active).

As for `CC(C)C[C@H](NC(=O)CNC(=O)c1cc(Cl)ccc1Cl)B(O)O`, the Potency is 3.72 µM (active) in experiment [1]; 662 nM (active) in experiment [13]; 526 nM (active) in experiment [5]; 743 nM (active) in [11]; 264 nM (active) in [16]; 590 nM (active) in [6]. Further, the Potency in experiment [12] is 296 nM (active).

For `Cc1cnc(Nc2ccc(F)cc2Cl)nc1-c1c[nH]c(C(=O)N[C@H](CO)c2cccc(Cl)c2)c1`, the max response in [1] is -129%. In addition, the Potency is 10500 nM (active) in [13]; 14800 nM (active) in experiment [16]; 2640 nM (active) in experiment [6]; 25100 nM (active) in experiment [7]; 20000 nM (active) in experiment [8]; 31600 nM (active) in experiment [9]. In [15], the Potency result is “inactive”.

Turning to `CCCCCN(CCC12CC3CC(CC(C3)C1)C2)C(=O)NCCCc1ccncc1`, the max response in experiment [1] was -32%; in experiment [13], -9.34%. Moreover, the Potency result in experiment [4], in [5], in [11], in [16], in experiment [6] and in experiment [12] was “inactive” each time. Also, the Potency result in experiment [14], in experiment [18], in experiment [7], in [8], in experiment [9] and in experiment [17] was “inactive” in each case. Further, the Potency result in experiment [15] and in experiment [10] was “inactive” throughout.

For `CC(C)(O)CCc1ccc(OCc2cc(-c3cccc(OC(F)F)c3)c3ncccc3c2)cc1`, the molecule was called inactive in [1]. For the same molecule, the max response in experiment [13] was 4.85%. In addition, the Potency entry in experiment [3], in [4], in [5], in [11], in experiment [16] and in experiment [6] was “inactive” in each case. Also, the Potency result in experiment [12], in experiment [14], in experiment [7], in experiment [8], in [9] and in experiment [17] was “inactive” each time. In addition, in experiment [10], the Potency entry is “inactive”.

Regarding `Nc1ccccc1NC(=O)c1ccc(CNc2nccc(-c3cccnc3)n2)cc1`, the Potency in experiment [1] is 3.72 µM (active); in experiment [2], 1.87 µM (active) and 2.06 µM (active); in experiment [4], 5260 nM (active); in experiment [11], 2350 nM (active); in experiment [16], 1480 nM (active); in experiment [6] it was 2350 nM (active). Besides, the Potency in experiment [12] was 418 nM (active); in experiment [14] it was 6310 nM (active); in [7], 8910 nM (active); in experiment [8] it was 4470 nM (active); in [9], 891 nM (active); in experiment [15], 3550 nM (active).

As to `CC(C)[C@H](C(=O)Nc1ccc(C(=O)NO)cc1)c1ccccc1`, the Potency in [1] was 5.9 µM (active); in [2] it was 2.35 µM (active); in experiment [4] it was 5260 nM (active); in [11] it was 935 nM (active); in [16], 833 nM (active); in [6], 3320 nM (active). The Potency in experiment [12] was 662 nM (active).
